Measured values taken from PubChem BioAssay AID1004 (SRMLSC, 2008).
Active and inactive are the calls of the source.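 How the source made its calls: active means viability at 10 µM of 29.74% or lower, 3 SD below the compound median; inactive means the rest.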

Experiment: viability of HCT116 lacking mutant beta-catenin – cell-based, DP diverse set, validation, pilot screen (AID 1004)
Settings: HCT116 (mutant beta-catenin deleted) viability, CellTiter-Glo, 60 h; at 10 µM; stronger effect = lower value

| SMILES | viability |
| --- | --- |
| NCCc1c[nH]c2ccc(O)cc12 | 100% (inactive) |
| OCC1CCCN2CCCCC12 (centres undefined) | 99.4% (inactive) |
| C[C@@H]1CC[C@H]2[C@@H](C)C(=O)O[C@@H]3OC4(C)CC[C@@H]1[C@]32OO4 | 100% (inactive) |
| CNc1ccc2oc(C[C@@H]3OC4(CC[C@@H]3C)O[C@H](C(C)C(=O)c3ccc[nH]3)[C@H](C)C[C@H]4C)nc2c1C(=O)O (some centres undefined) | 9.98% (active) |
| CN1C[C@H](CNC(=O)OCc2ccccc2)C[C@@H]2c3cccc4c3c(cn4C)C[C@H]21 | 80.4% (inactive) |
| C[C@@H]1O[C@@H](OC2CC(O)C3(CO)C4C(CCC3(O)C2)C2(O)CCC(C3=CC(=O)OC3)C2(C)C[C@H]4O)[C@H](O)[C@H](O)[C@H]1O (some centres undefined) | 128% (inactive) |
| COC(=O)C(O)C(O)(CCC(C)C)C(=O)OC1C(OC)=CC23CCCN2CCc2cc4c(cc2C13)OCO4 (centres undefined) | 30% (inactive) |
| CC(=O)O[C@H]1[C@H]2[C@@H](OC(=O)Cc3ccccc3)[C@@H](C)C[C@]2(OC(C)=O)C(=O)/C(C)=C/[C@@H]2[C@H](CC[C@@]13CO3)C2(C)C | 89.4% (inactive) |
| CCCN1CCC[C@@H]2Cc3cn[nH]c3C[C@H]21 | 103% (inactive) |
| O=C1C=C2C=C[C@@H]3C[C@@]2(O1)[C@H]1CCCCN31 | 86% (inactive) |
| CC(C)(C)[C@]1(O)C[C@@H]2OC(=O)CC23C(=O)O[C@@H]2OC(=O)[C@H](O)C231 (some centres undefined) | 93.5% (inactive) |
| CC[C@@]1(O)C(=O)OCc2c1cc1n(c2=O)-c2cc3ccccc3nc2C1 | 24.3% (active) |
| NCC(CC(=O)O)c1ccc(Cl)cc1 (centres undefined) | 103% (inactive) |
| Nc1ccncc1 | 103% (inactive) |
| CCN1C[C@@]2(COC)C3[C@@H](OC)[C@H]4C1[C@@]3(C1C[C@]3(O)C(OC)[C@H](O)[C@@]4(OC(C)=O)C1[C@H]3OC(=O)c1ccccc1)[C@H](OC)C[C@H]2O (some centres undefined) | 99.8% (inactive) |
| CSC(=S)NCc1c[nH]c2ccccc12 | 95% (inactive) |
| C[C@]12CC[C@@H](O)C[C@@H]1CC[C@@H]1[C@@H]2CC[C@]2(C)C(=O)CC[C@@H]12 | 98.5% (inactive) |

| SMILES | viability |
| --- | --- |
| CC1=C2[C@H]3OC(=O)[C@@H](C)[C@@H]3CC[C@@]2(C)C=CC1=O | 98% (inactive) |
| CCCCCCCCCCCCCC(=O)O[C@@H]1[C@@H](C)[C@@]2(O)[C@@H](C=C(CO)C[C@]3(O)C(=O)C(C)=C[C@@H]23)[C@@H]2C(C)(C)[C@]12OC(C)=O | 82.7% (inactive) |
| N#CC(C#N)=Cc1ccc([N+](=O)[O-])c(O)c1 | 97.9% (inactive) |
| COC[C@H]1OC(=O)c2coc3c2[C@@]1(C)C1=C(C3=O)C2CCC(=O)[C@@]2(C)C[C@H]1OC(C)=O (some centres undefined) | 78.1% (inactive) |
| CC/C(=C(\c1ccccc1)c1ccc(OCCN(C)C)cc1)c1ccccc1 | 67.6% (inactive) |
| CCCC[C@H]1C(=O)O[C@H](C)[C@H](NC(=O)c2cccc(NC=O)c2OC)C(=O)O[C@@H](C)[C@@H]1OC(=O)CC(C)C | 95.2% (inactive) |
| C=C(C)[C@H]1CN[C@H](C(=O)O)[C@H]1CC(=O)O | 94.1% (inactive) |
| C=CCN1CC[C@]23c4c5ccc(O)c4O[C@H]2C(=O)CC[C@@]3(O)[C@H]1C5 | 96.6% (inactive) |
| N#Cc1nn(-c2c(Cl)cc(C(F)(F)F)cc2Cl)c(N)c1S(=O)C(F)(F)F (centres undefined) | 92.8% (inactive) |
| N#CC(C#N)=Cc1cc(O)c(O)c([N+](=O)[O-])c1 | 101% (inactive) |
| O=C1C=CC(=O)C(Cl)=C1 | 101% (inactive) |
| CC(C)c1cc2c(c(O)c1O)[C@@]1(C(=O)O)CCCC(C)(C)[C@@H]1CC2 | 103% (inactive) |
| COC1=C[C@@H]2[C@@H]3Cc4ccc(OC)c(O)c4[C@]2(CCN3C)CC1=O | 96.9% (inactive) |
| CN(C)[C@@H]1C(=O)C(C(N)=O)=C(O)[C@@]2(O)C(=O)C3=C(O)c4c(O)cccc4[C@@](C)(O)C3CC12 (some centres undefined) | 98.3% (inactive) |
| C[C@H]1CCC/C=C/C2C[C@H](O)C[C@H]2[C@H](O)/C=C/C(=O)O1 (some centres undefined) | 40.4% (inactive) |
| O[C@H]1[C@H](O)[C@@H](O)CN2CC[C@H](O)[C@H]12 | 95.4% (inactive) |
| O=C1CCC[C@H]2[C@@H]3CCCN4CCC[C@H](CN12)[C@H]34 | 104% (inactive) |
